# Measured values taken from PubChem BioAssay.
# Calls of active or inactive are those of the source. Unless noted, no rule for the calls is given here.
# What was measured:
# [1] = test system: Wnt5a (protein binding on small-molecule microarray); test: small molecules binding Wnt5a protein – biophysical, small-molecule microarray, 635/667 nm fluorescence, primary screen (AID 1142); conditions: 635 nm fluorescence, higher = more signal;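 also: fluorescence read at 667 nm with signal to noise per printed feature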
# [2] = ATP-based viability of Huh7 replicon cells – cell-based, CellTiter-Glo luminescence, basal, 48 h, cytotoxicity control for HCV replication inhibitor project, primary screen (AID 1143); conditions: higher = more signal, called active from +8 up or from −8 down;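 also: Huh7 hepatoma cells carrying a hepatitis C replication reporter with no stimulus; test concentration not given here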
# [3] = Pseudomonas biofilm growth suppression – PAO1 strain, BacTiter-Glo luminescence, LB-PBS, primary screen (AID 1144); conditions: P. aeruginosa PAO1 biofilm, 12 h, higher = more signal
# [4] = basal CRE-LacZ reporter activity in PC12 – cell-based, unstimulated, primary screen (AID 1145); conditions: no forskolin, luminescence, 4.5 h, higher = more signal, called active from +8 up or from −8 down
# [5] = forskolin-driven CRE-LacZ activity in PC12 – cell-based, CRE-LacZ reporter, forskolin-stimulated, primary screen (AID 1146); conditions: luminescence, 4.5 h, higher = more signal, called active from +8 up or from −8 down;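 also: PC12 cells with 6xCRE LacZ reporter stimulated by forskolin 10 µM; beta-galactosidase reporter signal reflecting CREB driven transcription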
# [6] = biological target: Streptavidin (Streptomyces avidinii) (UniProt P22629); test: compounds binding control protein streptavidin – biophysical, small-molecule microarray, 635/667 nm fluorescence, artefact control for SMM compound annotation, primary screen (AID 1147); conditions: higher = more signal;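 also: signal reflects streptavidin binding to arrayed compounds as a control protein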
# Streptavidin (Streptomyces avidinii), sequence (P22629 whole entry, looked up): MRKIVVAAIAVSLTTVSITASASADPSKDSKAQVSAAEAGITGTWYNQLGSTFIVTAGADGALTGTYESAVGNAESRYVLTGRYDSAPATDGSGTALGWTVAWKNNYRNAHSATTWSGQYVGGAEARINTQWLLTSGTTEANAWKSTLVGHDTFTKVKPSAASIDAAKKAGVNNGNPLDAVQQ
# [7] = probe aInhba binding on compound microarray – biochemical, small-molecule microarray, 635/667 nm fluorescence, primary screen (AID 1148); conditions: higher = more signal;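 also: score merges 667nm spot fluorescence with signal-to-noise for antibody binding to printed compounds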
# Torsin-1A (Homo sapiens) [8] = biological target: Torsin-1A (Homo sapiens) (UniProt O14656); test: TOR1A wild-type binding on microarray – cell lysate, small-molecule microarray, lysate, 635/667 nm, primary screen (AID 1149); conditions: COS7 hTOR1A-WT lysate, 635 nm fluorescence, higher = more signal
# Torsin-1A (Homo sapiens), sequence (O14656 whole entry, looked up): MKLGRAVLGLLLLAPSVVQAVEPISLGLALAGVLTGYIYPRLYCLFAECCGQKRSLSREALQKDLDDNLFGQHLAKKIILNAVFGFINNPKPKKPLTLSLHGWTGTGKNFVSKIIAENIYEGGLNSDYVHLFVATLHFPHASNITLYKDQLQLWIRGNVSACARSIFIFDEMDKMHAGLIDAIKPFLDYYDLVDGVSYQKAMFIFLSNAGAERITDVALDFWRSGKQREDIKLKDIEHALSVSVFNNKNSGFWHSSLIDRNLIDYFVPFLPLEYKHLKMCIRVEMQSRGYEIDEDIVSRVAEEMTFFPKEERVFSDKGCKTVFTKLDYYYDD
# Torsin-1A (Homo sapiens) [9] = biological target: Torsin-1A (Homo sapiens) (UniProt O14656); test: torsin A mutant lysate binding on microarrays – cell lysate, small-molecule microarray, COS7 lysate, 635/667 nm fluorescence, primary screen (AID 1150); conditions: COS7 hTOR1A mutant lysate, 635 nm fluorescence, higher = more signal;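 also: score pools 667 nm emission and signal to noise measuring lysate protein binding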
# [10] = test system: Sonic hedgehog protein (Shh); test: Sonic hedgehog microarray binding compounds – biochemical, small-molecule microarray, 635/667 nm fluorescence, primary screen (AID 1151); conditions: 635 nm fluorescence, higher = more signal;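 also: Shh protein binding to compounds spotted on small-molecule microarray slides; score combines spot fluorescence intensity with signal-to-noise across triplicate slides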
SMILES,composite z-score [1],z-score [2],z-score [3],z-score [4],z-score [5],composite z-score [6],composite z-score [7],composite z-score (Torsin-1A (Homo sapiens) [8]),composite z-score (Torsin-1A (Homo sapiens) [9]),composite z-score [10]
COc1ccc(CCNC(=O)[C@@]2(C)c3ccccc3C(=O)N(Cc3ccc(OC(F)(F)F)cc3)[C@H]2c2ccc(CO)cc2)cc1,0.887,-4.18 (inactive),0.175 (inactive),-0.179 (inactive),0.175 (inactive),-0.535,-0.166,0.43,1.43,1.23
COC(=O)[C@@]1(Cc2ccc(OC)cc2)[C@H]2c3cc(C(=O)N(C)C)n(Cc4c(CO)[nH]cc(C)c4=O)c3C[C@H]2CN1C(=O)c1ccccc1,-0.172,-0.0137 (inactive),-0.357 (inactive),1.15 (inactive),2.29 (inactive),0.27,0.0219,0.351,0.461,-0.532
CCCCCCc1nc(-c2ccc(OC)nc2)c(C)c2c1[Si](C(C)C)(C(C)C)OC2,-0.0701,-2.75 (inactive),-1.13 (inactive),0.106 (inactive),-0.556 (inactive),-0.2,0.0536,0.397,-0.57,0.417
C=CCNC(=O)[C@@H]1[C@H]2C(=O)O[C@H](c3ccccc3)[C@H](c3ccccc3)N2[C@H](c2ccc(OCCO)cc2)[C@@]12C(=O)N(C(=O)OCCOC)c1ccccc12,0.538,-1.32 (inactive),-0.328 (inactive),0.712 (inactive),-0.477 (inactive),-0.154,0.138,0.72,0.281,0.957
CCOC(=O)C[C@H]1[C@H](OC(=O)c2cc3ccccc3oc2=O)[C@@H](NC(=O)c2ccc(-c3ccccc3)cc2)c2cc(OCCCO)ccc2N1C(=O)Cc1ccc(OC)cc1,0.391,-0.346 (inactive),-0.301 (inactive),0.666 (inactive),0.0179 (inactive),0.385,-0.0095,0.195,0.775,0.989
CC[C@@H]1C=C(C(=O)O)[C@H](c2cccc(Cl)c2)N1S(=O)(=O)c1ccc(C)cc1,-0.23,-0.733 (inactive),1.24 (inactive),-0.322 (inactive),-0.166 (inactive),0.326,-0.0018,1.65,0.314,-0.726
C=C(CCCC)C(=O)CC[C@H](OC(=O)c1ccccc1-c1ccccc1C(=O)O)c1cccc(OCCO)c1,-0.151,-0.548 (inactive),-0.77 (inactive),0.434 (inactive),5.04 (inactive),-0.352,-0.179,0.259,0.114,0.847
COC(=O)[C@@]1(Cc2ccc(F)cc2)[C@H]2c3cc(C(=O)N(C)C)n(Cc4cccc5ccccc45)c3C[C@H]2CN1C(=O)c1ccccc1,1.23,-0.741 (inactive),0.529 (inactive),0.0075 (inactive),0.287 (inactive),0.0609,0.115,0.639,1.49,-0.685
COC(=O)[C@@]1(Cc2ccc(F)cc2)[C@H]2c3cc(C(=O)N4CCCC4)n(CCSCCO)c3C[C@H]2CN1C(=O)c1ccccc1,0.0841,-1.11 (inactive),-0.375 (inactive),0.397 (inactive),1.13 (inactive),-0.383,-0.0477,-0.319,0.301,-0.697
COCCCNC(=O)[C@@]1(Cc2ccccc2I)c2ccccc2C(=O)N(Cc2ccccc2C(F)(F)F)[C@H]1c1ccc(CO)cc1,-0.347,-2.13 (inactive),-0.528 (inactive),-0.619 (inactive),1.15 (inactive),-0.253,-0.016,0.0167,-0.0514,-0.414
CN1C(=O)C2C=CC(C(O)c3ccc(I)cc3)N(N(c3ccccc3)c3ccccc3)C2C1=O (stereo not given),-0.268,-0.619 (inactive),0.257 (inactive),-0.136 (inactive),0.58 (inactive),0.609,-0.0581,-0.728,-0.545,-0.416
C=CCNC(=O)[C@H]1[C@@H]2C(=O)O[C@@H](c3ccccc3)[C@@H](c3ccccc3)N2[C@@H](c2ccc(OCCO)cc2)[C@]12C(=O)N(C(=O)OCCOC)c1ccc(C#CCC(C(=O)OC)C(=O)OC)cc12,1.12,-1.17 (inactive),0.0229 (inactive),0.0614 (inactive),-0.228 (inactive),1.26,0.389,0.77,0.944,1.96
[N-]=[N+]=Nc1ccccc1C[C@]1(C(N)=O)COC(c2ccc(OCCCO)cc2)=N1,0.131,-3.62 (inactive),-1.16 (inactive),1.33 (inactive),-1.31 (inactive),0.559,0.285,0.517,1.21,-0.567
COCCOC(=O)N1C(=O)[C@@]2(c3cc(C#CCC(C(=O)OC)C(=O)OC)ccc31)[C@H](c1ccc(O)cc1)N1[C@H](c3ccccc3)[C@H](c3ccccc3)OC(=O)[C@H]1[C@@H]2C(=O)N1CCc2cc(OC)c(OC)cc2C1,0.227,-0.233 (inactive),0.12 (inactive),0.0384 (inactive),0.118 (inactive),-0.341,0.0714,0.0553,0.391,1.31
COC(=O)C1=CC(c2ccc(CO)cc2)=CC(C2CC2)N(Cc2cc3c(cc2Br)OCO3)C=C1C(=O)OC (stereo not given),0.92,-3.35 (inactive),0.754 (inactive),-0.904 (inactive),-0.5 (inactive),1.52,0.225,0.312,0.832,1.21
CN(C)CCCCNC(=O)[C@H]1C[C@H]2C(=O)N[C@@H](CCCCN(C)C)C(=O)N2[C@H]1c1ccc(O)cc1,0.215,-1.14 (inactive),-0.889 (inactive),-1.61 (inactive),-0.252 (inactive),0.165,-0.206,0.464,0.282,1.29
CC(=O)NCCCC[C@@H]1NC(=O)[C@H]2C[C@@H](C(=O)NCCCCCN)[C@@H](c3ccc(O)cc3)N2C1=O,0.0662,0.0104 (inactive),0.447 (inactive),-0.0038 (inactive),0.126 (inactive),0.947,-0.0658,0.274,0.568,1.01
COCCCNC(=O)[C@]1(Cc2ccccc2CN=[N+]=[N-])N=C(c2ccc(OCCCO)cc2)O[C@@H]1c1ccccc1N=[N+]=[N-],0.693,-4.12 (inactive),0.206 (inactive),2 (inactive),-0.786 (inactive),0.437,0.4,0.637,0.557,-0.448
C=CC[C@]1(C(N)=O)N=C(c2ccc(OCCCO)cc2)O[C@H]1c1ccccc1N=[N+]=[N-],0.423,-1.05 (inactive),0.348 (inactive),0.432 (inactive),-1.81 (inactive),0.489,0.0857,0.534,1.62,0.0211
OCCCc1cc[n+](Cc2cc3c(cc2Br)OCO3)cc1,-0.265,-0.633 (inactive),0.0177 (inactive),-0.374 (inactive),-0.121 (inactive),-0.838,-0.209,-1.27,-0.561,-0.508
C=CCNC(=O)[C@H]1[C@@H]2C(=O)O[C@@H](c3ccccc3)[C@@H](c3ccccc3)N2[C@@H](c2ccc(OCCO)cc2)[C@]12C(=O)N(C(=O)OCCOC)c1ccc(C#CCNC(N)=O)cc12,0.0992,-0.646 (inactive),-1.36 (inactive),-0.618 (inactive),-0.779 (inactive),0.286,-0.0313,0.668,0.83,0.984
C=C(CCCC)/C(=C/C[C@@H](OC(C)=O)c1cccc(OCCO)c1)c1cc(C(=O)OC)ccc1OC,-0.257,-0.917 (inactive),0.198 (inactive),4.5 (inactive),1.48 (inactive),-0.697,-0.0645,0.146,-0.558,1.48
C=CCNC(=O)[C@H]1[C@@H]2C(=O)O[C@@H](c3ccccc3)[C@@H](c3ccccc3)N2[C@@H](c2ccc(OCCO)cc2)[C@]12C(=O)Nc1ccc(C#Cc3ccc(OC)cc3)cc12,0.4,-3.41 (inactive),-0.832 (inactive),0.478 (inactive),0.237 (inactive),0.918,0.165,0.44,0.471,0.974
O=C1C2C=CC(C(O)C(c3ccccc3)c3ccccc3)N(Nc3ccccc3F)C2C(=O)N1c1ccccc1 (stereo not given),0.739,-1.16 (inactive),0.712 (inactive),2.73 (inactive),0.993 (inactive),1.58,0.0183,1.02,0.895,0.868
CCOC(=O)C1=CCC(c2cccn2C(=O)OC(C)(C)C)N(S(=O)(=O)c2ccc(C)cc2)C1 (stereo not given),0.0845,-4.35 (inactive),0.0401 (inactive),0.136 (inactive),19.4 (active),1.99,0.18,0.0444,0.461,0.157
CCOC(=O)C[C@H]1[C@H](OC(=O)Cc2ccc3c(c2)OCO3)[C@@H](NC(=O)CC(C)C)c2cc(OCCCO)ccc2N1C(=O)c1ccc2ccccc2n1,0.25,-3.23 (inactive),0.0536 (inactive),7.92 (inactive),0.812 (inactive),0.23,-0.0331,0.384,-0.147,0.458
C=C(C(=O)CC[C@@H](OC(=O)c1cccnc1)c1cccc(OCCO)c1)C(C)C,0.222,-2.97 (inactive),-0.372 (inactive),1.67 (inactive),-1.24 (inactive),-0.0835,-0.0736,-0.0348,-0.234,1.72
COc1ccc([Si](C)(C)[C@H]2[C@H](CC(=O)N3CCC[C@H]3CO)O[C@@]3(C(=O)N(C)c4c(Br)cc(C)cc43)[C@@H]2C)cc1,1.55,-1.11 (inactive),-0.518 (inactive),0.758 (inactive),1.09 (inactive),3.28,0.462,2.05,1.5,1.6
C=C[C@H](OC)[C@@H](O)c1ccc(OC)c(O)c1,-0.444,0.97 (inactive),-1.34 (inactive),0.222 (inactive),-0.904 (inactive),-1.56,-0.29,-0.874,-0.695,-0.734
